KCNQ2 pot: enhances the rat KCNQ2 potassium channel; O88943; CHO-K1 KCNQ2, FluxOR thallium flux fluorescence; active compounds read high; B-score at 10 µM; 310,000 tested, 0.54% active; AID 2239;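 active = fluorescence ratio B-score at least 3 SD of library B-scores, with initial fluorescence B-score within 3 of them, cut at about 5.3 in these data; same plate scores as AID 2156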;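 note: B-score of peak minus minimum over baseline fluorescence ratio after K+ and Tl+ stimulus; positive B-score means potentiation of KCNQ2 with more thallium influx and brighter signal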
Target sequence (O88943 whole entry, looked up): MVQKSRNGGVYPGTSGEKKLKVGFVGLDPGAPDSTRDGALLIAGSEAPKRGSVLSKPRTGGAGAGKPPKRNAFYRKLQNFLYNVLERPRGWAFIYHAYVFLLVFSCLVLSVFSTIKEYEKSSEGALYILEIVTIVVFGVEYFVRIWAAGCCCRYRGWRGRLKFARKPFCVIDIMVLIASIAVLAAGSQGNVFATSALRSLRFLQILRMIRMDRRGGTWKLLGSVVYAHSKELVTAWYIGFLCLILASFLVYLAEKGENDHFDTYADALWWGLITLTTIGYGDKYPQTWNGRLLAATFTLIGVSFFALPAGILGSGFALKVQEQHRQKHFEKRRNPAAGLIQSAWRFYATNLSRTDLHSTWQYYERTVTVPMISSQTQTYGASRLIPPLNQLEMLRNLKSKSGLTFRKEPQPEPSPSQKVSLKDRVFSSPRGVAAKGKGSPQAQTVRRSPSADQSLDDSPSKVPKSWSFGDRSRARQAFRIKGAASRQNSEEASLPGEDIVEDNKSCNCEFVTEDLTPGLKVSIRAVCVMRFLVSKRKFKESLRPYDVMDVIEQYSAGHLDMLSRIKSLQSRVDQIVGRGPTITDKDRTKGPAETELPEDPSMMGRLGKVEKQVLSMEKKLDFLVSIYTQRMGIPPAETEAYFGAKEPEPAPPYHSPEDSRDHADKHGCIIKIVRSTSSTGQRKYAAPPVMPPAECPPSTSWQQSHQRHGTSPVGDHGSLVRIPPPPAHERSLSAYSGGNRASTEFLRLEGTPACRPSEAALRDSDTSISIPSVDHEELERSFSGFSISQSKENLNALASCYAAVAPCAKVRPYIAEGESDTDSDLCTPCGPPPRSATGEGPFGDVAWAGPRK
KCNQ2 inh: blocks the rat KCNQ2 potassium channel. CHO-K1 KCNQ2, FluxOR thallium flux, 20 min; active compounds read low. B-score at 10 µM. O88943. AID 2156. 310,000 tested, 1.1% active;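 active = fluorescence ratio B-score at most minus 3 library SDs, with starting brightness B-score within 2 library SDs, cut at about -5.5 in these data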
Numbers without * were called inactive; i = inactive; . = not tested or not shown. A selection: hits, their analogues and other compounds. The true share with any hit is near 1.6%.

SMILES	KCNQ2 pot	KCNQ2 inh
CC(C)(C)NC(=O)c1cnn(-c2ccccc2)c1NC(=O)c1ccccc1	.	i
Cc1ccc(C)c(S(=O)(=O)Nc2ccc(O)cc2)c1	3.06	i
CCC(c1nnc(SCc2nc3ccccc3s2)n1Cc1ccccc1)N(C)C (configuration not stated)	-6.34	-6.34*
Cn1nc(C(=O)Nc2ccccc2N2CCCC2)c2ccccc2c1=O	-5.64	-5.64*
CCC1c2ccc(C)n2CCN1C(=O)Nc1ccccc1C(=O)OC (configuration not stated)	.	i
CCOC(=O)C1(CCc2ccccc2)CCN(Cc2ccc(C(=O)OC)cc2)CC1	-5.65	-5.65*
CCOP(=O)(c1ccccc1)c1nc(-c2ccccc2Cl)oc1N1CCCCC1 (configuration not stated)	-5.61	-5.61*
Cc1cc(NC(=O)c2cc(C)on2)n(-c2ccccc2)n1	0.58	i
CC(=O)Nc1ccc(C(=O)N/N=C/c2cc(Br)cc(Br)c2O)cc1	.	i
c1ccc(-c2cn(-c3ccccc3)c3ncnc(NCCCN4CCOCC4)c23)cc1	-5.59	-5.59*
Cc1cccc(C(=O)NCC(=O)OCc2nnc(-c3ccccc3)o2)c1	.	i
Cc1ccc(N2C(=O)[C@@H]3[C@H](C2=O)C2c4ccccc4C=NN2[C@@H]3C(=O)c2ccc(Cl)cc2)cc1 (some centres not stated)	.	i
NC(=O)c1ccccc1NC(=S)NC(=O)c1ccc(Br)o1	.	i
CCOc1ccc2nc(SC3CC(=O)N(c4ccc(OC)cc4OC)C3=O)sc2c1 (configuration not stated)	.	i
O=C(O)CCCC(=O)N1CC(=O)Nc2ccccc21	1.68	i
Cc1nn(C(C)(C)C)c(OC(=O)C2CCCC2)c1S(=O)(=O)c1ccccc1	-5.96	-5.96*
N/C(=N\OC(=O)c1cc(-c2ccccc2)nc2ccccc12)c1ccc(Cl)cc1	-6.23	-6.23*
O=C1c2cccc3c([N+](=O)[O-])ccc(c23)C(=O)N1c1ccc(Cl)cn1	-7.02	-7.02*
OCCCc1nc2n(n1)C(c1cccs1)C=C(c1ccc(Br)cc1)N2 (configuration not stated)	.	i
COC(=O)c1sc(NC(=O)c2ccco2)nc1C	0.18	i
Cc1nc(SCC(=O)c2ccccc2)[nH]c(=O)c1Oc1ccc(Cl)cc1	2.19	i
CCc1nc2ccccc2nc1N1CCN(S(=O)(=O)c2c(C)cc(Cl)cc2C)CC1	.	i
COC(=O)c1c(-c2ccc(OC)cc2)oc2ccc(-c3cc(OC)c(OC)c(OC)c3)cc12	.	i
COc1cccc(NC(=O)C2C3CC4OC(=O)C2C4C3)c1 (configuration not stated)	0.97	i
Cc1ccc(SCc2ccc(C(=O)Nc3cccc([N+](=O)[O-])c3C)cc2)cc1	-5.64	-5.64*
SMILES	KCNQ2 pot	KCNQ2 inh
CCS(=O)(=O)N1Cc2ccccc2CC1C(=O)NCC12CC3CC(CC(C3)C1)C2 (configuration not stated)	-7.07	-7.07*
O=[N+]([O-])c1ccc2[nH]ncc2c1	0.19	i
CCN1CCN(C(=O)/C=C/c2ccc(C)o2)CC1	.	i
COc1ccccc1C(=O)NC(=Nc1nc2ccccc2o1)NC(=O)c1ccccc1OC	-14	-14*
CCOC(=O)c1sc(NC(=S)NC(=O)c2ccco2)nc1C	5.7*	i
O=C(CCC(=O)N1CCN(S(=O)(=O)c2ccc(Cl)cc2)CC1)NC1CCCc2ccccc21 (configuration not stated)	-7.14	-7.14*
O=C(Nc1cccc(Cl)c1N1CCCC1)c1ccc(Br)o1	-7.9	-7.9*
CCOC(=O)C1=C(C)Nc2nc(C)nn2C1c1cc(OC)ccc1OC (configuration not stated)	0.64	i
O=c1c2ccccc2[nH]c(=S)n1CCC1=CCCCC1	8.45*	i
COc1ccc(C(CC(=O)Nc2ccc(Cl)cc2F)NC(=O)C(F)(F)F)cc1 (configuration not stated)	.	i
Cc1ccc(N(C(=O)Nc2ccccc2)C2=NCCC2)cc1	.	i
Cc1ccccc1CSCc1nc(N)nc(Nc2ccccc2C)n1	0.58	i
Clc1ccc(C2=C3CCCCn4c(-c5ccccc5)c[n+](c43)C2)cc1	-6.41	-6.41*
CCOC(=O)CSC1=C(C#N)C(c2ccc3c(c2)OCO3)CC(=O)N1 (configuration not stated)	0.26	i
COc1ccc(CCNC(=O)CCC2COc3ccccc3O2)cc1OC (configuration not stated)	1.42	i
Cc1ccc(S(=O)(=O)n2nc(OC(=O)c3c(F)cccc3Cl)cc2N)cc1	0.5	i
COc1cccc(C(=O)Nn2c(-c3cccs3)nc3ccccc3c2=O)c1OC	-6.36	-6.36*
CC(C)c1ccc(NC(=S)NC2CCCCCC2)cc1	.	i
COc1ccc(COc2cc(-c3cccc(OC)c3)nc3ccc(NC(=O)c4cccnc4)cc23)cc1	.	i
COc1ccc(C2=Nc3ccc(C)cc3C(c3ccccc3)N2CC(=O)NN)cc1 (configuration not stated)	2.66	i
O=C(Nc1ccccc1OC(F)F)C1CC(=O)N(Cc2ccccc2)C1 (configuration not stated)	1.09	i
Cc1oncc1C(=O)Nc1cccc2ccccc12	.	i
Cc1ccc2oc(=O)c3cc(C(=O)NCCCN4CCCCCC4)sc3c2c1	.	i
O=C(NCc1nc2ccccc2[nH]1)C1=C[C@@H](c2csc3ccccc23)C[C@@H](OCc2ccc(CO)cc2)O1	.	i
Cn1nc(-c2ccccc2)c(C(=O)NC(C(=O)O)c2ccccc2)c1Cl (configuration not stated)	0.26	i
SMILES	KCNQ2 pot	KCNQ2 inh
CC(=O)c1ccc(OCC(O)CN2CCN(S(=O)(=O)c3c(C)cc(C)cc3C)CC2)cc1 (configuration not stated)	0.56	i
Cc1nc(N)sc1-c1csc(Nc2ccccn2)n1	6.8*	i
C=CCOc1ccc(C(=O)n2cc(C(=O)OC)c3ccccc32)cc1	-6.16	-6.16*
CCOC(=O)c1ccc(NC(=S)NC(=O)c2cncc(Br)c2)cc1	.	i
Cc1ccc(NC(=O)Cn2nnc(C(=O)NCc3cccs3)c2N)c(C)c1	0.01	i
Cc1c(CCOC(=O)CC23CC4CC(CC(C4)C2)C3)sc[n+]1Cc1ccccc1	-5.6	-5.6*
O=C(Nc1ccc(C(O)(C(F)(F)F)C(F)(F)F)cc1)c1ccc(Cl)c([N+](=O)[O-])c1	-7	-7*
CCOC(=O)c1c(NC(=O)OC)sc2c1CCC2	0.81	i
NC(=S)N=Nc1c(O)n(CCCl)c2ccc(Br)cc12	.	i
COc1ccc(-c2noc(CSc3nc4ccccc4c(=O)n3-c3ccc(C)cc3)n2)cc1	-5.74	-5.74*
N=c1c2c3c(sc2ncn1Cc1ccco1)CCCCC3	0.74	i
O=C(Nc1cccc([N+](=O)[O-])c1)c1ccc2ccccc2c1O	0.01	i
CN(C(=S)NC(=O)c1ccccc1)C1CCCCC1	3.88	i
Cc1nnc(NC(=O)CSc2nc3c(c(=O)n2C)SC(C)C3)s1 (configuration not stated)	0.48	i
O=C(Cc1ccc(Cl)cc1Cl)NC1CCCCCC1	3	i
Cc1ccc(-n2nnnc2SCC(=O)NC2CCCc3ccccc32)cc1 (configuration not stated)	.	i
COc1ccc(OC)c(NC(=S)N2CCN(Cc3ccccc3)CC2)c1	1	i
O=C(Cc1c(F)cccc1Cl)N(Cc1ccccc1)c1ccccn1	0.31	i
COc1cccc(NC(=O)C(NC2CCCC2)c2ccccc2)c1 (configuration not stated)	.	i
Clc1ccc2c(N/N=C/c3cccnc3)ccnc2c1	1.07	i
Nc1nc(CSCCO)nc(Nc2ccccc2)n1	0.22	i

Bioassay records from PubChem BioAssay.
